Data published in PubChem BioAssay (NCATS).
Inconclusive results are not listed. The source made the active and inactive calls. The call rests on the fitted dose curve; in most records, active means well fitted inhibition curve with a large enough effect; inconclusive means small, poorly fitted or top-dose-only effect; inactive means flat fitted curve, though single readings scatter.

Legend:
Test in all cases: qHTS profiling for inhibitors of Plasmodium falciparum proliferation (AID 504749); further: nearly all actives have a fitted effect of over 60% in size
Conditions in all cases: P. falciparum in erythrocytes, SYBR Green DNA, 72 h; series mostly up to 28.7 µM
[1] = system: CP260
How it was run: (§1)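 Parasite proliferation within erythrocytes, 72 h exposure. Endpoint: SYBR Green I fluorescence after overnight lysis at room temperature. Controls: 0.29 uM artemisinin, DMSO.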

[2] = system: CP262
How it was run: as §1

[3] = system: CP265
How it was run: as §1

[4] = system: CP266
How it was run: as §1

[5] = system: CP268
How it was run: as §1

[6] = system: CP269
How it was run: as §1

[7] = system: CP286
How it was run: as §1

[8] = system: CP291
How it was run: as §1

[9] = system: CP297
How it was run: as §1

[10] = system: CP305
How it was run: as §1

[11] = system: CP315
How it was run: as §1

[12] = system: CP325
How it was run: as §1

[13] = system: CP329
How it was run: as §1

[14] = system: DFO2036
How it was run: as §1

[15] = system: DIV14
How it was run: as §1

[16] = system: DIV17
How it was run: as §1

[17] = system: DIV30
How it was run: as §1

[18] = system: FAB9
How it was run: as §1

[19] = system: GB4
How it was run: as §1

[20] = system: HB3
How it was run: as §1

[21] = system: ICS
How it was run: as §1

[22] = system: JCK
How it was run: as §1

[23] = system: N140
How it was run: as §1

[24] = system: P93_24
How it was run: as §1

[25] = system: P94_40
How it was run: as §1

[26] = system: PAD
How it was run: as §1

[27] = system: PC15
How it was run: as §1

[28] = system: PC26
How it was run: as §1

[29] = system: PC49
How it was run: as §1

[30] = system: SC27B
How it was run: as §1

[31] = system: TAB109
How it was run: as §1

[32] = system: TAB165
How it was run: as §1

[33] = system: W2
How it was run: as §1

Measured: Potency

C[N+]1(C)C2CC[C@H]1CC(OC(=O)[C@@H](CO)c1ccccc1)C2 (stereo partly drawn)
inactive: [1] | [2] | [3] | [4] | [5] | [6] | [7] | [8] | [9] | [10] | [11] | [12] | [13] | [14] | [15] | [16] | [17] | [18] | [19] | [20] | [21] | [22] | [23] | [24] | [25] | [26] | [27] | [28] | [29] | [30] | [31] | [32] | [33]
